Assay outcomes: PubChem, National Center for Advancing Translational Sciences (NCATS)
This is a sample that favours compounds with a hit; in the whole collection about 14% have one here.
Sm TGR block – inhibitors of Schistosoma mansoni thioredoxin glutathione reductase | Potency, µM (top dose mostly 114 µM), for the others: at the highest dose activity change, negative = inhibition, usual class: inhibitors | purified TGR, DTNB reduction, TNB absorbance 405 nm | 360,000 compounds, 3% hits; also: potency is read from the fitted curve at half-maximal effect; nearly all actives have a fitted effect of over 60% in size
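Kinetic colorimetric format: TGR-catalysed, NADPH-driven DTNB reduction monitored via TNB absorbance. Enzyme dispensed at 20 nM; compound exposure 15 min at room temperature before reaction start.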
HCMV antiviral – human cytomegalovirus inhibition; activity change, negative = inhibition, % at 57.5 µM; AID 1259415; 410,000 compounds, 4.5% hits; HFF cells, HCMV-luciferase reporter, 72 h; active compounds read low; in the data active = activity change below about -60%; inconclusive = no clear call, values can overlap the other calls; inactive = above about -39%
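HFF cells seeded 16 h at 37C, treated with compounds, infected with luciferase-reporter HCMV at MOI 1 PFU/cell; luciferase read at 72 h post infection, normalized to buffer-only and Salinomycin controls.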
Giardia FBPA inh – inhibitors of Giardia lamblia fructose-1,6-bisphosphate aldolase; A8B2U2; purified Giardia FBPA; Potency, µM (doses to about 59.6 µM), for inactives: top-dose activity, negative = inhibition, most hits filed as inhibitors; 290,000 compounds, 0.71% hits; also: potency is read from the fitted curve at half-maximal effect; nearly all actives have a fitted effect of over 55% in size
Target sequence (A8B2U2 whole entry, looked up): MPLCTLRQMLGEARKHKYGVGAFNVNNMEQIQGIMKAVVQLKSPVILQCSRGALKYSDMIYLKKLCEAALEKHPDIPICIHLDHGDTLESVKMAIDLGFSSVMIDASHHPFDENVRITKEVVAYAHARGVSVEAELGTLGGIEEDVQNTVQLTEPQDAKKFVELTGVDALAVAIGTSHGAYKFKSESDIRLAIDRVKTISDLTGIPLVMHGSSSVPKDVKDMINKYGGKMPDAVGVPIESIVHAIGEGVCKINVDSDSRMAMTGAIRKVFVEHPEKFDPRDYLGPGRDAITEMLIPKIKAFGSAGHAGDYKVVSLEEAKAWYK
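40 nM FBPA preincubated 10 min at RT with compound (up to 57.5 uM final), then substrate plus GAPDH/TPI/NAD/arsenate coupling and diaphorase/resazurin added. Fluorescence read after 20 min at RT, 525/598 nm.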
Pf growth 96h – P. falciparum growth inhibition at 96 hours. 320,000 compounds, 6.9% hits. AID 504834. P. falciparum luciferase reporter growth, 96 h. Potency, µM (titrated, usually from 28.7 µM), for the others: at the highest dose activity change, negative = inhibition, usual class: inhibitors; also: potency is read from the fitted curve at half-maximal effect
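Infected RBCs, 2% Hct / 0.05% parasitemia final; luciferase-reporter P. falciparum; cpd 96 h, 37 C, 5% CO2; luciferase detection reagent; luminescence.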
Pf growth 48h – P. falciparum growth inhibition at 48 hours (one generation). P. falciparum luciferase growth in erythrocytes, 48 h. AID 504832. Potency, µM (titrated, usually from 28.7 µM), for inactives: at the highest dose activity change, negative = inhibition, actives largely listed as inhibitors. 310,000 compounds, 5.9% hits; also: potency is read from the fitted curve at half-maximal effect
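Here the parasites carry a stable luciferase gene and grow inside erythrocytes in Albumax-based RPMI medium with compound for one erythrocytic cycle. Activity is scored as loss of luminescent signal.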
* hit, by the source's call; ? = inconclusive; / = no result given; [ ] = remark or other dose. Unless noted, calls follow the shape of the dose curve; as a rule, active = well fitted curve in the direction sought with a large enough effect; inconclusive = small, poorly fitted or top-dose-only effect, or another doubt; inactive = no such curve, though single readings can be large; an effect the other way counts as inactive or inconclusive. % is scaled to controls: 0 for no effect and ±100 for the full control effect.

SMILES	Sm TGR block	HCMV antiviral	Giardia FBPA inh	Pf growth 96h	Pf growth 48h
CCOc1cc(C)c(Cl)cc1S(=O)(=O)N1CCCC1	-2%	-35	-4%	0.93µM*	-16%
COc1ccc(CNS(=O)(=O)c2cc3c(cc2Cl)N(C(C)=O)CCO3)cc1	-6%	42	/	/	/
CSc1cccc(NC(=O)COc2ccccc2)c1	-1%	-80*	-3%	/	51%
Cc1ccc(C)c(S(=O)(=O)Nc2ccc(O)c3ccccc23)c1	22µM*	-22	-16%	?	?
CN1C(=O)/C(=C/c2cc(C(C)(C)C)c(O)c(C(C)(C)C)c2)NC1=S	1µM*	1	-7%	?	?
O=C(CSc1nc2ccccc2[nH]1)NCc1ccc2c(c1)OCO2	6%	-25	-11%	4.1µM*	16%
O=C1CSC(c2ccccc2[N+](=O)[O-])N1c1cccc(F)c1 (centres undefined)	-8%	45	6%	2.3µM*	-8%
CC1CCCCC1NC(=O)CN(C)S(=O)(=O)c1ccc2c(c1)CCC(=O)N2 (centres undefined)	2%	7	/	?	-8%
O=C1CCCC2=C1C(c1ccc(O)c(O)c1)c1c(ccc3ncccc13)N2 (centres undefined)	?	-14	6.3µM*	-2%	-9%
NNC(=O)/C(=N/Nc1ccccc1)S(=O)(=O)c1ccc(Cl)cc1	3%	-26	8%	12µM*	9.3µM*
COC(=O)C1=CO[C@H](C)[C@H]2CN3CC[C@@]4(C(=O)Nc5ccccc54)[C@@H]3C[C@H]12	/	48	/	/	/
O=S(=O)(c1c(Cl)sc(Cl)c1Br)N1CCCC1	7%	-34	-6%	12µM*	?
Cc1ccc(CNC(=O)C2CCCN(c3nc4ccccc4n4cccc34)C2)cc1 (centres undefined)	28%	57	/	/	/
COc1ccc(NC(=O)Cn2c(=O)n(-c3ccc(CC(=O)NCc4ccco4)cc3)c(=O)c3ccccc32)cc1	-2%	-63*	1%	15%	19%
CC(C)OC(=O)c1cc2c(ccn2-c2ccc(F)cc2)n1CC(=O)N1CCN(C(=O)c2ccco2)CC1	-5%	0	-7%	?	1.7µM*
COC(=O)C1=COC(C)C2CN3CCc4c([nH]c5ccccc45)C3CC12 (centres undefined)	79µM*	/	-18%	/	?
CC(=O)Nc1ccc(NC(=O)c2ccc(CN3CCc4ccccc4C3)cc2)cc1	-1%	-17	-7%	9.3µM*	?
COC(=O)c1ccc(S(=O)(=O)NCc2ccco2)n1C	35µM*	11	6%	1%	0%
Cc1ccsc1C(=O)N1CCCC(C)(C(=O)O)C1 (centres undefined)	/	-3	/	/	/
O=C(NCc1ccccc1Cl)c1cnc2sc(N3CCCCC3)nn2c1=O	2%	-4	/	/	/
Cc1ccc(CNC(=O)c2cc3c(s2)CN(Cc2ccccc2)C3)cc1	-2%	-34	-1%	?	-2%
CC(C)c1ccc(CNc2nc(NCC3CC3)nc3ccsc23)cc1	/	-62*	/	/	/
CC(Nc1ncnc2ccccc12)c1ccccc1 (centres undefined)	-4%	-82*	1%	-36%	-3%
Cc1ccc(/C=N/NC(=O)CSc2nc3ccccc3[nH]2)o1	?	25	/	?	-8%
CCC1=C(OC(=O)N(CC)CC)N2C(=O)OC(=NCC(=O)OC)[C@]2(Cc2ccccc2)[C@H]2C1=CC[C@H]1C(=O)N(C)C(=O)[C@H]12	?	9	0%	?	?
SMILES	Sm TGR block	HCMV antiviral	Giardia FBPA inh	Pf growth 96h	Pf growth 48h
COc1ccc(N2CCN(C(=O)c3cccc(N4C(=O)C5C6C=CC(C6)C5C4=O)c3)CC2)cc1 (centres undefined)	-1%	-5	-7%	61%	10µM*
Cc1cccc(N2C(=O)CC(N3CCN(c4ccccc4)CC3)C2=O)c1 (centres undefined)	-28%	-22	1%	/	16%
CC(C)(CNCc1ccccc1)NS(=O)(=O)c1ccccc1	/	-22	/	/	/
CCCn1c(-c2ccc(F)cc2)nc2c(NCCN(CC)CC)nc(C)nc21	/	/	3%	/	/
Brc1ccc2ncnc(Nc3cccc4ccccc34)c2c1	5%	-66*	?	13µM*	?
CC(=O)N1CCOc2ccc(S(=O)(=O)N3CCC(C(=O)Nc4ccc(C)cc4C)CC3)cc21	-3%	-34	/	58%	?
CC1=C(C(=O)N(C(C)C)C(C)C)CC(CC(=O)NCc2cccc3ccccc23)C(=O)N1Cc1ccccc1 (centres undefined)	/	-12	/	/	/
Cn1nc(C(C)(C)C)cc1C(=O)NCc1ccc2c(c1)OCO2	-24%	-83*	/	-7%	7%
CC(=O)Nc1cccc2c1Cc1cc([N+](=O)[O-])ccc1-2	/	-98*	/	/	/
O=C(COc1ccc(Cl)cc1)N1CCCC1	-23%	40	-1%	24%	81%
CCOc1cc(C(c2c(C)[nH][nH]c2=O)c2c(C)[nH][nH]c2=O)ccc1OS(=O)(=O)c1ccc(C)cc1	-24%	-24	15%	/	15µM*
CC(C)CCc1noc(CN2CCC(CCN3CCCC3=O)CC2)n1	-2%	-27	5%	13µM*	18%
Cc1ccc(NC(=O)CC2(CC(=O)O)CCCC2)c(C)c1	6%	21	3%	4.1µM*	3%[0.00184 µM]
CCCCOc1ccc(-c2nnc(-c3cc[n+](C)cc3)o2)cc1	0%	-13	-4%	-6%	0.41µM*
CCc1cc(=O)oc2c3c(cc(OCC(=O)NCCN4CCOCC4)c12)OC(C)(C)CC3	0%	-22	11%	9.3µM*	?
COC(=O)c1ccc(C(NC(=O)OCc2ccccc2)/C(F)=C/[C@@H](C)C(=O)NCc2cc(C)on2)cc1 (some centres undefined)	/	/	-26%	/	/
CC(NC(=O)COc1ccc(-c2nnco2)cc1)c1ccc(Cl)cc1Cl (centres undefined)	-15%	-22	-1%	13µM*	?
Cc1c(C(=O)Nc2ccc(OC(F)(F)F)cc2)sc2nc3n(c(=O)c12)CCC3	-4%	?	-2%	-12%	-9%
COc1ccc(NC(=O)C2Cc3c(-c4cccc(C(N)=O)c4)ccnc3O2)cn1 (centres undefined)	/	19	/	/	/
CC1CCCC(NC(=O)COC(=O)c2cc(S(=O)(=O)N3CCOCC3)ccc2F)C1C (centres undefined)	-8%	23	/	20%	3%
CC(Oc1ccc(Cl)cc1Cl)C(=O)Nc1ccncc1 (centres undefined)	0%	?	3%	-5%	10µM*
COc1ccc(N=Cc2ccc(CNS(=O)(=O)c3ccc(Cl)cc3)o2)cc1	0%	21	-8%	128%	61%
COc1cccc(C(=O)N/N=C/c2ccc(OC)c(COc3ccccc3C(N)=O)c2)c1	-3%	-9	/	?	?
CC(C)(C)NC(=O)C1C(c2ccccc2)=Nc2ccccc2N1C(=O)c1ccc(C(F)(F)F)cc1 (centres undefined)	/	12	/	/	/
COc1ccc(C(CNC(=O)c2oc3ccc(OC)cc3c2C)N2CCCC2)cc1 (centres undefined)	-7%	-16	/	9.3µM*	8.3µM*
